In publication PMC12136788:
Positions count from the first letter of the chain named. Over roughly 24,000 sequences, “enrichment r” has its median near 0.99; the highest 2% begin near 3.7. The sample holds the highest values, similar sequences and a random draw of the others, so the mix is not that of the screen.

T1: UNK ZnF1-3 (human, UniProt Q9C0B0 31-174)
T1 sequence: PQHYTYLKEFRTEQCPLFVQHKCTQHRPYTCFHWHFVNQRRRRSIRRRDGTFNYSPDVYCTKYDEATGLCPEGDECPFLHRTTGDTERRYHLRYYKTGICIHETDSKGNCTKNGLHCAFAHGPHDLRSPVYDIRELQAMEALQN

B1: 139258410_139258530_201_CDS_ENSG00000114115_ENST00000232219|human|control|control (ssRNA)
RNA: GGGAGUUCUACAGUCCGACGAUCGCGGGACGGCUGGAGACUGCCGGGACAGCGGCUGCCGGUGCUACGCGGGUGGUGGGCGGCCCGGAAAUGAGCGCCCUCCGGGGACAGGGGGCUCUGCGGGGCGGCGACAGCUGGAUUCCCCAACAGAGGAUUGAGCAUCA
B2: chr17:56552419:56552420:-_ENSMUSG00000013236_ENSMUST00000086828|mus_mus|mus_mus_mus_hu_False|18_28 (ssRNA)
RNA: GGGAGUUCUACAGUCCGACGAUCAAAAAAUACACUAUUUAAAAAAAAUGAAAUGUCACGGGAUACAGUUACACUGAGAGUUUUAAAAGAAAGCUGGAUUCUGGUCCUUGCCAAAAGGCAGGCAGGGGCAGAGCGGGGAGGAGCCAACAGAGGAUUGAGCAUCA
B3: chr17:56552419:56552420:-_ENSMUSG00000013236_ENSMUST00000086828|mus_mus|motif|central (ssRNA)
RNA: GGGAGUUCUACAGUCCGACGAUCUUUGUUUUUUUCUUAAAAAAAAAAAAGAAAAAAAGAAAAAGAAAAAAAAUAUACACGGUUAAAAAAAAAUAAGAAAAAAAAUGUUGCCAAAAGGCAGGCAGGGGAGUGCGGAAGCAGAGGCAACAGAGGAUUGAGCAUCA
B4: chr17:56552419:56552420:-_ENSMUSG00000013236_ENSMUST00000086828|mus_mus|FALSE|FALSE (ssRNA)
RNA: B3 RNA with G80U, G81A
B5: chr2:65539780:65539781:-_ENSG00000198369_ENST00000356388|hu_hu|motif|central (ssRNA)
RNA: GGGAGUUCUACAGUCCGACGAUCUUUGCAAAACAACAAGCAAAAUUUCUUACUUCACUAGUAUCCUAUUCUAAUAUUGCGGAAUUUUUAGAAGUGGUGGCAACACAAUUUAAAAAAUGUUCUACUUUAGGGGUAAUGGGGAGGCAACAGAGGAUUGAGCAUCA
B6: chr7:54825262:54825263:-_ENSG00000132432_ENST00000352861|hu_hu|hu_hu_hu_mus_False|48_98 (ssRNA)
RNA: GGGAGUUCUACAGUCCGACGAUCCUGCCGGCUGGGCACAAACUGCAGCAUUACCUGAUCCAUGUUUGUUGGAUGGCGGAUUGAGAGUGCCAGGGACCGUAGCUCAGGAGAGAACCGAGCCCAACGGAACCGGAAGCUGGCAACCAACAGAGGAUUGAGCAUCA

biological target: T1, UNK ZnF1-3; experiment: nsRBNS (natural sequence RNA bind-n-seq); RBNS binding buffer (assumed for nsRBNS): 25 mM Tris pH 7.5, 150 mM KCl, 3 mM MgCl2, 0.01% Triton X-100, 500 ug/ml BSA, 20 U/ml SUPERase-In, 4 C; UNK is unkempt and MSI1 is Musashi-1; names of the RNAs are library labels; protein concentration not given here; high values mean tight binding

Going from B1 to B2, the binding signal rises from 1.1 enrichment R to 3.67 enrichment R.

Going from B3 to B4, the binding signal rises from 15.8 enrichment R to 19.2 enrichment R.

Compared with B5, B6 is lower in binding signal: 3.44 enrichment R for the first, 1.44 enrichment R for the second.
